We go through 32 molecules from PubChem BioAssay.

Calls of active or inactive are those of the source.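 The calls were made as follows, unless noted: active = current rise at least 3 SD above the untreated control mean in each of two repeat wells; inactive = the rest.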

The nature of test [1]: nonspecific flux increase, KCNQ1-free cells – parental CHO cells, counter-screen for KCNQ1 potentiator project (AID 493006;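 active = duplicate-averaged activation above buffer control mean plus 5 SD of those controls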;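 as to activation: fluorescence ratio of max minus min over baseline after K+ and Tl+ depolarization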). Conditions: parental CHO-K1 cells, FluxOR thallium flux, at 10 µM; hits give high values. (Counterscreens check selectivity or assay interference.)
Test [2] deals with Potassium voltage-gated channel subfamily KQT member 1 (Homo sapiens) (UniProt P51787). Briefly: enhancement of KCNQ1 channel thallium flux – FluxOR thallium flux, CHO cells, duplicates, confirmation (AID 493007;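 active = potentiation averaged over duplicate wells exceeding buffer-only control mean by more than 3 SD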;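 as to outcome: cells depolarized by a potassium plus thallium sulfate stimulus after compound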;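 as to potentiation: 0% = buffer-only wells and 100% = R-L3 activator control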). Particulars: KCNQ1 cell line, FluxOR thallium flux fluorescence, at 10 µM; hits give high values, % of reference activator effect, buffer zero.
Sequence of Potassium voltage-gated channel subfamily KQT member 1 (Homo sapiens) (P51787 whole entry, looked up): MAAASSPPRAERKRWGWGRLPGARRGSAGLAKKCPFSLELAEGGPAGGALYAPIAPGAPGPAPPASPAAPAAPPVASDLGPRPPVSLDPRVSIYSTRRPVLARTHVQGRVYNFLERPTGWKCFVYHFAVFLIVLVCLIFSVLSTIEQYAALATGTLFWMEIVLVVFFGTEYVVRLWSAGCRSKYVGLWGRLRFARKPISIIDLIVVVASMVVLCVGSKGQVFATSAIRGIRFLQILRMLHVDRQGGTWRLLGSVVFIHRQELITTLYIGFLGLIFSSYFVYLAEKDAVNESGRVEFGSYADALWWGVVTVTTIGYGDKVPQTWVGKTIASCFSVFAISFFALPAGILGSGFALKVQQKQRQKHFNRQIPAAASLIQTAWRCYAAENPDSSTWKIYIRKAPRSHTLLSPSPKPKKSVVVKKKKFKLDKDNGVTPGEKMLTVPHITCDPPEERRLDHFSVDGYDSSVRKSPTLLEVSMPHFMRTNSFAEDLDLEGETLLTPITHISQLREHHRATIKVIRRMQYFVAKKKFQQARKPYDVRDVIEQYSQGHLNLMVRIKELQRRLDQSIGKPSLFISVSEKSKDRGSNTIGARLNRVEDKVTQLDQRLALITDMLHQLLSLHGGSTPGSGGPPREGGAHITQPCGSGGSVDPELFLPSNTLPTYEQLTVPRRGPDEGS
Test [3] has as its target Potassium voltage-gated channel subfamily KQT member 2 (Rattus norvegicus) (UniProt O88943). Description: KCNQ2 thallium flux enhancement – KCNQ2-CHO-K1 cells, selectivity assay for KCNQ1 potentiator project (AID 493009;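 active = mean duplicate potentiation above the buffer control mean plus 5 SD of buffer wells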;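 also: assay conditions were tuned for KCNQ1 rather than KCNQ2 modulators; signal is max minus min fluorescence divided by baseline after thallium stimulus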). Conditions: FluxOR thallium flux fluorescence, at 10 µM; hits give high values, scaled: buffer 0, activator control 100.
The target in test [4] is Potassium voltage-gated channel subfamily KQT member 1 (Homo sapiens) (UniProt P51787). Description: KCNQ1 activators by electrophysiology – IonWorks patch clamp, KCNQ1-CHO cells, orthogonal assay for KCNQ1 potentiator project, confirmation (AID 493184). Conditions: automated patch clamp current, at 10 µM. For orientation: In patch-clamp work, channel activity is measured electrically.

In test [5] the target is Potassium voltage-gated channel subfamily E member 1 (Homo sapiens) + Potassium voltage-gated channel subfamily KQT member 1 (Homo sapiens) (UniProt P15382+P51787). Description: KCNQ1-E1 channel activation – thallium flux, CHO-K1 KCNQ1/E1 cells, selectivity assay for KCNQ1 potentiator project, confirmation (AID 493186;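 active = mean duplicate activation above the buffer control mean plus 5 SD of those controls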). Particulars: FluxOR thallium flux, at 10 µM.
Sequence of Potassium voltage-gated channel subfamily E member 1 (Homo sapiens) + Potassium voltage-gated channel subfamily KQT member 1 (Homo sapiens) (P51787 whole entry, looked up): as the sequence (P51787 whole entry, looked up) above

Sequence of Potassium voltage-gated channel subfamily KQT member 2 (Rattus norvegicus) (O88943 whole entry, looked up): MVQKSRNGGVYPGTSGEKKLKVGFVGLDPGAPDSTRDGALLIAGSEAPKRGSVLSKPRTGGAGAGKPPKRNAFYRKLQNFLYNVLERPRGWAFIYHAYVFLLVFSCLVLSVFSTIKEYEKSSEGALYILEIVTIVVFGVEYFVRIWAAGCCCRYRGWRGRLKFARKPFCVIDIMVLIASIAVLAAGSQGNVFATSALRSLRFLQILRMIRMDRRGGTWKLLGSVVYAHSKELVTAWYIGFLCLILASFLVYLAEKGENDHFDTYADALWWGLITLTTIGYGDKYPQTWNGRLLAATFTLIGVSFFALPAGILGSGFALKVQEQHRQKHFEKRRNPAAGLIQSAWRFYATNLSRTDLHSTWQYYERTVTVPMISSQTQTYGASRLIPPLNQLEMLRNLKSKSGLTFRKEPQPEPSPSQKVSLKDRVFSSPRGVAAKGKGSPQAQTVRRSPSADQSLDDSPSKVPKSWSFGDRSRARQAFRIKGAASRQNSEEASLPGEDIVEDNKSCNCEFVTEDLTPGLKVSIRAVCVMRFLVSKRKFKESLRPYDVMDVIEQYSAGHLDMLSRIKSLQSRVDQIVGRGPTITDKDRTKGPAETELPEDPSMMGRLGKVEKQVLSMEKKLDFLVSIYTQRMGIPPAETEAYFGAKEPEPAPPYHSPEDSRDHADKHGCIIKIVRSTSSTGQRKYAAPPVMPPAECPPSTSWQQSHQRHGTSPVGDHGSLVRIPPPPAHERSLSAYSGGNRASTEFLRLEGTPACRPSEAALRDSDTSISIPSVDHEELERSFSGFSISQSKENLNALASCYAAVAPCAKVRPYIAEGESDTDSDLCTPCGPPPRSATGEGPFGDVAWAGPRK

Consider `Cc1nc2ccccc2c(=O)n1/N=C/c1cc(Br)cc(Br)c1O`, for which the result in test [1], in test [2], in test [3] and in test [4] was inactive.
For the molecule `Cn1cccc1/C=C1/C(=O)NC(=S)N(Cc2ccc(F)cc2)C1=O`, the outcome in test [1], in test [2], in test [3], in test [4] and in test [5] was inactive.
As to `CC/C(=C\C=C\[C@@H]1C=C[C@@H]2CCC[C@H]2[C@@H]1C(=O)c1ccc[nH]1)[C@@H]1O[C@@H]([C@@H](C)C(=O)O)CC[C@@H]1C`, the activation in test [1] is 499% (active). Also, the potentiation in test [2] is 166% (active); in test [3], 442% (active). For the same molecule, the result in test [4] was inactive.
As to `CN1CCN(c2cc(N3CCCC3)c([N+](=O)[O-])cc2F)CC1`, the outcome in test [1], in test [2], in test [3] and in test [4] was inactive.
Consider `CCOc1cc(C=C2C(=O)NC(=O)NC2=O)ccc1OS(=O)(=O)c1ccccc1`, for which the result in test [1], in test [2], in test [3] and in test [4] was inactive.
As to `CNC(=O)NC(O)C(Cl)(Cl)Cl` (stereo not given), the result in test [1], in test [2], in test [3] and in test [4] was inactive.
With `O=C(c1ccc(-c2ccccc2)cc1)C1CCCN(Cc2ccn[nH]2)C1` (stereo not given), the outcome in test [1], in test [2], in test [3] and in test [4] was inactive.
On to `Cc1ccccc1-n1c(O)c(/C=N/N2CCOCC2)c(=O)[nH]c1=S`, for which the outcome in test [1], in test [2], in test [3] and in test [4] was inactive.
`COc1ccc2c(c1)/C(=C/c1cnc[nH]1)C(=O)N2`: the result in test [1], in test [2], in test [3], in test [4] and in test [5] was inactive.
Turning to `O=[N+]([O-])c1ccc(N2CCOCC2)c2ccncc12`, the outcome in test [1], in test [2], in test [3], in test [4] and in test [5] was inactive.
As to `Cc1ccc(/C=C2/C(=O)NC(=O)N(CCc3ccc(F)cc3)C2=O)o1`, the outcome in test [1], in test [2], in test [3], in test [4] and in test [5] was inactive.
As to `C/C1=C\[C@@H](C)C/C=C/[C@H]2[C@@H]3O[C@]3(C)[C@@H](C)[C@H]3[C@H](Cc4c[nH]c5ccccc45)NC(=O)[C@]32C(=O)/C=C/C(=O)[C@@H]1O`, the result in test [1], in test [3], in test [4] and in test [5] was inactive. In addition, the potentiation in test [2] is 20.5% (active).
As for `O=C1NC(=O)N(Cc2ccc(F)cc2)C(=O)/C1=C/c1cccs1`, the outcome in test [1], in test [2], in test [3] and in test [4] was inactive.
In the case of `COc1cccc(CC(=O)N2CCN(Cc3cccc(Cl)c3)CC2)c1`, the result in test [1], in test [2], in test [3] and in test [4] was inactive.
As for `CNc1ccc2oc(C[C@H]3O[C@@]4(CC[C@H]3C)O[C@H]([C@H](C)C(=O)c3ccc[nH]3)[C@H](C)C[C@H]4C)nc2c1C(=O)O`, the activation in test [1] was 144% (active). Further, the potentiation is 89% (active) in test [2] and 210% (active) in test [3]. The result in test [4] was inactive.
Take `N#CCCn1cc(C(=O)Nc2ccccc2Cl)c(-c2ccc(F)cc2)n1`: the outcome in test [1], in test [2] and in test [4] was inactive. Besides, in test [3], the potentiation was 144% (active).
For `CC(=O)OC(C)(C)/C=C/C(=O)C(C)(O)C1[C@H](O)C[C@@]2(C)C3CC=C4C(CC[C@@H](O)C4(C)C)[C@]3(CO)C(=O)C[C@]12C` (stereo not given in full), the result in test [1], in test [2], in test [3], in test [4] and in test [5] was inactive.
Turning to `C/C=C(\C)C(=O)N[C@@H](c1ccccc1)[C@@H](O)C(=O)O[C@H]1C[C@@]2(O)[C@@H](OC(=O)c3ccccc3)C3[C@](C)(C(=O)[C@H](OC(C)=O)C(=C1C)C2(C)C)[C@@H](O)C[C@H]1OC[C@@]31OC(C)=O` (stereo not given in full), the result in test [1], in test [2], in test [3], in test [4] and in test [5] was inactive.
Take `Nc1ncnc2c1ccn2[C@@H]1O[C@H](CO)[C@@H](O)[C@H]1O`: the result in test [1], in test [2], in test [3] and in test [4] was inactive.
`O=C(O)c1cccc2c1NC(c1cccc([N+](=O)[O-])c1)C1CC(Sc3ccccc3[N+](=O)[O-])C(Cl)C21` (stereo not given): the result in test [1], in test [2], in test [3] and in test [4] was inactive.
Regarding `CN1CC(C(=O)c2ccccc2)C(c2ccccc2)C1` (stereo not given), the result in test [1], in test [2], in test [3] and in test [4] was inactive.
Take `CC1(C)C[C@H]2C=C(C=O)[C@]3(C=O)C[C@]3(C)[C@H]2C1`: the result in test [1], in test [3], in test [4] and in test [5] was inactive. Further, the potentiation in test [2] was 24% (active).
For `CCOC(=O)C1C(=O)NC2(C)CC1c1cc(OC)ccc1O2` (stereo not given), the result in test [1], in test [2], in test [3] and in test [4] was inactive.
On to `CCOc1cc(CNCCc2c[nH]c3ccccc23)cc(Cl)c1OCC`, for which the outcome in test [1], in test [3], in test [4] and in test [5] was inactive. Also, the potentiation in test [2] is 19% (active).
In the case of `CN1CCC(c2c[nH]c3ccccc23)C1` (stereo not given), the outcome in test [1], in test [2], in test [3] and in test [4] was inactive.
Take `COc1ccc(C(=O)OC2CC[C@@]3(C)C4CCC5[C@]6(O)CC(O)[C@@]7(O)C(CN8CC(C)CCC8[C@@]7(C)O)[C@]6(O)C[C@@]53O[C@]24O)cc1OC` (stereo not given in full): the outcome in test [1], in test [4] and in test [5] was inactive. The potentiation in test [2] is 25.5% (active); in test [3], 160% (active).
For the molecule `CC1(C)CSC(=NCc2ccccc2)N1`, the outcome in test [1], in test [3], in test [4] and in test [5] was inactive. In test [2], the potentiation was 23% (active).
Consider `N#Cc1c(N2CCNCC2)nc(-c2ccco2)c2c1CCCC2`, for which the result in test [1], in test [2], in test [3] and in test [4] was inactive.
Regarding `Cc1c(Cl)cccc1NC(=S)N1CC2CC(C1)c1cccc(=O)n1C2` (stereo not given), the result in test [1], in test [2] and in test [4] was inactive.
Consider `O=[N+]([O-])c1cccc(C2N3CCCN23)c1` (stereo not given), for which the outcome in test [1], in test [2], in test [3], in test [4] and in test [5] was inactive.
For `CC1=CC2/C=C(\C)CCC(O)C(O)/C=C/C(=O)C23C(=O)NC(CC(C)C)C3C1C` (stereo not given), the result in test [1], in test [3], in test [4] and in test [5] was inactive. For the same molecule, the potentiation in test [2] was 23% (active).
On to `CC(=NCc1ccc(F)cc1)c1c(O)n(C)c(=O)n(C)c1=O`, for which the activation in test [1] is 144% (active). In addition, in test [2], the potentiation is 91.5% (active). Besides, the result in test [3] and in test [4] was inactive.
